Results on 39 compounds are retold here after PubChem BioAssay (Tox21).

Values joined by “and” are separate entries in the source; they are usually repeats but may differ in a detail not shown here. Identical values can stand only once. Inconclusive results are not listed. Entries that show only a call come without a potency. Some structures have more than one record in an assay (separate samples or runs), and their calls can disagree. Active and inactive are the calls of the source. Calls follow the shape of the dose curve; as a rule, active = well fitted activation curve with a large enough effect in the repeat runs; inconclusive = weak or mixed curves; inactive = flat fitted curve, though single readings scatter.
Potency is read from the fitted curve at half-maximal effect.

The first assay can be described thus: A CellTox Green Cytotoxicity Assay to monitor cytotoxicity in HepG2 cells - 0 hour (AID 1224882). Also: nearly all actives have a fitted effect of over 35% in size. To be noted: CellTox Green fluorescence; series mostly up to 76.8 µM; cytotoxicity: at the top concentration. Summed up:
(§1)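 Real-time cytotoxicity: fluorescence of a cell-impermeant cyanine dye binding DNA of dead HepG2 cells, measured repeatedly (0–40 h) during compound exposure at 37 C. Cells seeded 600/well with reagent, dosed after 5 h.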
For `CCC(C)OC(=O)c1ccc(O)cc1` (configuration not stated), the Potency entry was “inactive”.

With `C/C=C/C(=O)O`, the Potency result was “inactive”.

Consider `Cn1cnc([N+](=O)[O-])c1Sc1ncnc2nc[nH]c12`, for which the “cytotoxicity” value was -2.35% [at 35.3 µM] (inactive).

On to `Cc1cccc(N(C)C(=S)Oc2ccc3ccccc3c2)c1`, for which the Potency entry was “inactive”.

Consider `O=C=Nc1ccc(Cc2ccc(N=C=O)cc2)cc1`, for which the Potency result is “inactive”.

Regarding `O=CCc1ccccc1`, the Potency result was “inactive”.

Take `CC(C(=O)O)c1cccc(C(=O)c2ccccc2)c1` (configuration not stated): the Potency entry was “inactive”.

For the compound `CC(=O)C1(C)CC2=C(CCCC2(C)C)CC1C` (configuration not stated), the Potency entry is “inactive”.

Turning to `c1cc(N(CC2CO2)CC2CO2)ccc1OCC1CO1` (configuration not stated), the Potency entry was “inactive”.

`Nc1ccccc1N`: the Potency is 50.1 µM (active) and inactive.

As for `CCOCCOCCO`, the Potency result is “inactive”.

As to `CN(C)C(=N)N=C(N)N`, the Potency entry was “inactive”.

Regarding `COC(C)COC(C)COC(C)CO` (configuration not stated), the Potency result is “inactive”.

As for `O=C1c2cccc(O)c2C(=O)c2c(O)cccc21`, the Potency result is “inactive”.

For `O=C(O)c1ccccc1Nc1cccc(C(F)(F)F)c1`, the Potency result is “inactive”.

Turning to `Cc1ccc2c(n1)Oc1ccc(C(C)C(=O)OCC(=O)N(C)C)cc1C2` (configuration not stated), the Potency result was “inactive”.

In the case of `O=C(Nc1ccc(Cl)cc1)Nc1ccc(Cl)c(Cl)c1`, the Potency entry was “inactive”.

Turning to `C#C[C@]1(O)CC[C@H]2[C@@H]3CCc4cc(OC)ccc4[C@H]3CC[C@@]21C`, the Potency result is “inactive”.

With `O=C(c1ccccc1)c1ccccc1O`, the Potency result is “inactive”.

In the case of `C#C[C@]1(O)CC[C@H]2[C@@H]3CCC4=Cc5oncc5C[C@]4(C)[C@H]3CC[C@@]21C`, the Potency entry is “inactive”.

For the compound `CCCCc1oc2ccccc2c1C(=O)c1cc(I)c(OCCN(CC)CC)c(I)c1`, the Potency result was “inactive”.

On to `CCCCC(CC)COC(=O)c1ccc(N(C)C)cc1` (configuration not stated), for which the Potency entry is “inactive”.

For the compound `C=CC(C)(CCC=C(C)C)OC(C)=O` (configuration not stated), the Potency result was “inactive”.

With `COc1ccccc1/C=C/C=O`, the Potency result was “inactive”.

Turning to `CC(=O)c1ccccn1`, the Potency entry was “inactive”.

As to `CC(=O)Oc1ccccc1C(=O)Nc1ncc([N+](=O)[O-])s1`, the Potency result is “inactive”.

As to `CC(C)Oc1ccc2c(=O)c(-c3ccccc3)coc2c1`, the Potency result is “inactive”.

For `Oc1ccc(O)cc1`, the Potency result was “inactive”.

On to `OC[C@H]1O[C@@H]2O[C@H]3[C@H](O)[C@@H](O)[C@@H](O[C@H]4[C@H](O)[C@@H](O)[C@@H](O[C@H]5[C@H](O)[C@@H](O)[C@@H](O[C@H]6[C@H](O)[C@@H](O)[C@@H](O[C@H]7[C@H](O)[C@@H](O)[C@@H](O[C@H]8[C@H](O)[C@@H](O)[C@@H](O[C@H]1[C@H](O)[C@H]2O)O[C@@H]8CO)O[C@@H]7CO)O[C@@H]6CO)O[C@@H]5CO)O[C@@H]4CO)O[C@@H]3CO`, for which the Potency result is “inactive”.

For the compound `CN(C)CCC=C1c2ccccc2CCc2ccccc21`, the Potency entry is “inactive”.

`O=C(Nc1ccc([N+](=O)[O-])cc1Cl)c1cc(Cl)ccc1O`: the Potency entry is “inactive”.

As for `Brc1cc(Oc2cc(Br)c(Br)c(Br)c2Br)c(Br)c(Br)c1Br`, the Potency result was “inactive”.

In the case of `CCC(C)c1ccccc1O` (configuration not stated), the Potency result is “inactive”.

For `S=C(NC1CCCCC1)NC1CCCCC1`, the Potency result is “inactive”.

As for `CCCCOCCOCCO`, the Potency entry was “inactive”.

With `O=C(COc1ccc(Cl)cc1)N1CCN(Cc2ccc3c(c2)OCO3)CC1`, the Potency entry is “inactive”.

Take `O=C(c1ccc(OCCN2CCCCC2)cc1)c1c(-c2ccc(O)cc2)sc2cc(O)ccc12`: the Potency entry is “inactive”.

On to `CC(C)OC(=O)C(C)(C)Oc1ccc(C(=O)c2ccc(Cl)cc2)cc1`, for which the Potency entry is “inactive”.

With `O=C(/C=C/C=C/c1ccc2c(c1)OCO2)N1CCCCC1`, the Potency entry was “inactive”.

Another assay can be described thus: A CellTox Green Cytotoxicity Assay to monitor cytotoxicity in HepG2 cells - 32 hour (AID 1224883). Also: nearly all actives have a fitted effect of over 50% in size. The settings on record: CellTox Green fluorescence; series mostly up to 76.8 µM; cytotoxicity increase: at the top concentration. In short, it runs like this:
as §1
As to `C/C=C/C(=O)O`, the Potency result is “inactive”.

Regarding `Cn1cnc([N+](=O)[O-])c1Sc1ncnc2nc[nH]c12`, the Potency was 54.5 µM (active) and inactive.

With `Cc1cccc(N(C)C(=S)Oc2ccc3ccccc3c2)c1`, the Potency result is “inactive”.

For `O=C=Nc1ccc(Cc2ccc(N=C=O)cc2)cc1`, the Potency result was “inactive”.

For `O=CCc1ccccc1`, the Potency entry was “inactive”.

Consider `CC(C(=O)O)c1cccc(C(=O)c2ccccc2)c1` (configuration not stated), for which the Potency entry is “inactive”.

Turning to `CC(=O)C1(C)CC2=C(CCCC2(C)C)CC1C` (configuration not stated), the Potency result was “inactive”.

In the case of `c1cc(N(CC2CO2)CC2CO2)ccc1OCC1CO1` (configuration not stated), the “cytotoxicity increase” value was -3.46% (inactive).

Take `Nc1ccccc1N`: the Potency was 50.1 µM (active).

For `CCOCCOCCO`, the Potency result was “inactive”.

With `CN(C)C(=N)N=C(N)N`, the Potency result was “inactive”.

Turning to `COC(C)COC(C)COC(C)CO` (configuration not stated), the Potency entry is “inactive”.

`O=C1c2cccc(O)c2C(=O)c2c(O)cccc21`: the Potency entry was “inactive”.

As to `O=C(O)c1ccccc1Nc1cccc(C(F)(F)F)c1`, the Potency result was “inactive”.

Consider `Cc1ccc2c(n1)Oc1ccc(C(C)C(=O)OCC(=O)N(C)C)cc1C2` (configuration not stated), for which the “cytotoxicity increase” value is -9.25% [at 35.3 µM] (inactive).

As for `O=C(Nc1ccc(Cl)cc1)Nc1ccc(Cl)c(Cl)c1`, the “cytotoxicity increase” value is 24.1% [at 35.3 µM] (inactive).

As for `C#C[C@]1(O)CC[C@H]2[C@@H]3CCc4cc(OC)ccc4[C@H]3CC[C@@]21C`, the Potency is 23.9 µM (active).

Consider `O=C(c1ccccc1)c1ccccc1O`, for which the “cytotoxicity increase” value is 3.42% (inactive).

Consider `C#C[C@]1(O)CC[C@H]2[C@@H]3CCC4=Cc5oncc5C[C@]4(C)[C@H]3CC[C@@]21C`, for which the Potency result was “inactive”.

For `CCCCc1oc2ccccc2c1C(=O)c1cc(I)c(OCCN(CC)CC)c(I)c1`, the Potency is 34.9 µM (active) and 26.8 µM (active).

`CCCCC(CC)COC(=O)c1ccc(N(C)C)cc1` (configuration not stated): the Potency result was “inactive”.

`C=CC(C)(CCC=C(C)C)OC(C)=O` (configuration not stated): the Potency entry is “inactive”.

`COc1ccccc1/C=C/C=O`: the Potency result is “inactive”.

Take `CC(=O)c1ccccn1`: the Potency result was “inactive”.

Turning to `CC(=O)Oc1ccccc1C(=O)Nc1ncc([N+](=O)[O-])s1`, the Potency entry is “inactive”.

With `CC(C)Oc1ccc2c(=O)c(-c3ccccc3)coc2c1`, the Potency entry was “inactive”.

For `Oc1ccc(O)cc1`, the Potency result is “inactive”.

Regarding `OC[C@H]1O[C@@H]2O[C@H]3[C@H](O)[C@@H](O)[C@@H](O[C@H]4[C@H](O)[C@@H](O)[C@@H](O[C@H]5[C@H](O)[C@@H](O)[C@@H](O[C@H]6[C@H](O)[C@@H](O)[C@@H](O[C@H]7[C@H](O)[C@@H](O)[C@@H](O[C@H]8[C@H](O)[C@@H](O)[C@@H](O[C@H]1[C@H](O)[C@H]2O)O[C@@H]8CO)O[C@@H]7CO)O[C@@H]6CO)O[C@@H]5CO)O[C@@H]4CO)O[C@@H]3CO`, the Potency entry was “inactive”.

On to `CN(C)CCC=C1c2ccccc2CCc2ccccc21`, for which the Potency was 55 µM (active) and 43.6 µM (active) and 26.8 µM (active).

Take `O=C(Nc1ccc([N+](=O)[O-])cc1Cl)c1cc(Cl)ccc1O`: the Potency is 4.9 µM (active) and 2.93 µM (active).

With `Brc1cc(Oc2cc(Br)c(Br)c(Br)c2Br)c(Br)c(Br)c1Br`, the Potency entry was “inactive”.

Regarding `CCC(C)c1ccccc1O` (configuration not stated), the Potency is 48.6 µM (active).

For the compound `S=C(NC1CCCCC1)NC1CCCCC1`, the Potency result is “inactive”.

As to `CCCCOCCOCCO`, the Potency entry is “inactive”.

Take `O=C(COc1ccc(Cl)cc1)N1CCN(Cc2ccc3c(c2)OCO3)CC1`: the Potency result is “inactive”.

As for `O=C(c1ccc(OCCN2CCCCC2)cc1)c1c(-c2ccc(O)cc2)sc2cc(O)ccc12`, the Potency was 49 µM (active) and 54.9 µM (active).

Turning to `CC(C)OC(=O)C(C)(C)Oc1ccc(C(=O)c2ccc(Cl)cc2)cc1`, the “cytotoxicity increase” value is -7.56% [at 35.3 µM] (inactive).

In the case of `O=C(/C=C/C=C/c1ccc2c(c1)OCO2)N1CCCCC1`, the “cytotoxicity increase” value is 18.9% (inactive).
